# Results from PubChem BioAssay.
# Unmarked numbers belong to inactive results. For some of these results: Entries with a potency or affinity are not part of this list. Activity calls are given as the source filed them. Unless noted, the rule behind the calls is not given here.
# Columns and labels:
# [1] = antimalarial activity against Dd2 strain (AID 2302;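 active = growth inhibition above 50% at the single 2 µM test dose, taken to imply half-maximal potency below 2 µM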;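 note: 0% = DMSO untreated growth and 100% = chloroquine plus artemisinin killed control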); settings: P. falciparum Dd2 in RBCs, LDH growth readout, 72 h; at 2 µM; hits give high values
# [2] = human hepatoma cell viability loss – ATP luminescence, cytotoxicity control for P. falciparum antimalarial project, primary screen (AID 2303;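 active = inhibition above 50%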;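 note: 0% = DMSO wells and 100% = digitonin-killed cells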); settings: HepG2 viability, 24-48 h, at 10 µM, hits give high values
# [3] = target: L-lactate dehydrogenase (Plasmodium falciparum (isolate CDC / Honduras)) (UniProt Q27743); test: PfLDH activity inhibition – cell lysate, 3D7 strain, counter-screen for P. falciparum growth inhibition project (AID 2304);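 note: 0% = vehicle and 100% = reference inhibitor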; settings: P. falciparum 3D7 crude extract, LDH APAD/NBT absorbance; at 2 µM; hits give high values
# [4] = inhibition of 3D7 malaria parasite growth – strain 3D7 (AID 2306);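 note: 0% = DMSO wells and 100% = chloroquine plus artemisinin control wells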; settings: P. falciparum 3D7 erythrocytic growth, LDH absorbance, 72 h; at 2 µM; hits give high values
# [5] = target: Calcium-dependent protein kinase 1 (Plasmodium falciparum (isolate 3D7)) (UniProt P62344); test: PfCDPK1 kinase inhibitors, biochemical, TCAMS library (AID 1159585; cut-off not given, nearly all actives have IC50 up to about 0.98 µM;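 note: inhibitors leave more ATP so luminescence rises with inhibition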); settings: recombinant PfCDPK1, Kinase-Glo ATP depletion luminescence
# [6] = target: Plasmodium falciparum protein kinase 6 (PK6, PF3D7_1337100) (UniProt Q8IDW1); test: PfPK6 kinase inhibitors, biochemical, TCAMS library (AID 1159586); settings: recombinant PfPK6, Kinase-Glo ATP depletion luminescence
# [7] = target: Protein kinase 7 (PK7), Plasmodium falciparum 3D7 (PF3D7_0213400) (UniProt Q7YTF7); test: inhibition of Plasmodium PK7 catalytic activity – biochemical, TCAMS antimalarial set, Kinase-Glo luminescence (AID 1159587); settings: recombinant PfPK7, Kinase-Glo ATP depletion luminescence
# [8] = target: Calcium-dependent protein kinase 4 (Plasmodium falciparum (isolate 3D7)) (UniProt Q8IBS5); test: PfCDPK4 kinase inhibitors, biochemical, TCAMS library (AID 1159588; cut-off not given, nearly all actives have IC50 up to about 0.91 µM); settings: recombinant PfCDPK4, Kinase-Glo ATP depletion luminescence
# Sequence of Calcium-dependent protein kinase 4 (Plasmodium falciparum (isolate 3D7)) (Q8IBS5 whole entry, looked up): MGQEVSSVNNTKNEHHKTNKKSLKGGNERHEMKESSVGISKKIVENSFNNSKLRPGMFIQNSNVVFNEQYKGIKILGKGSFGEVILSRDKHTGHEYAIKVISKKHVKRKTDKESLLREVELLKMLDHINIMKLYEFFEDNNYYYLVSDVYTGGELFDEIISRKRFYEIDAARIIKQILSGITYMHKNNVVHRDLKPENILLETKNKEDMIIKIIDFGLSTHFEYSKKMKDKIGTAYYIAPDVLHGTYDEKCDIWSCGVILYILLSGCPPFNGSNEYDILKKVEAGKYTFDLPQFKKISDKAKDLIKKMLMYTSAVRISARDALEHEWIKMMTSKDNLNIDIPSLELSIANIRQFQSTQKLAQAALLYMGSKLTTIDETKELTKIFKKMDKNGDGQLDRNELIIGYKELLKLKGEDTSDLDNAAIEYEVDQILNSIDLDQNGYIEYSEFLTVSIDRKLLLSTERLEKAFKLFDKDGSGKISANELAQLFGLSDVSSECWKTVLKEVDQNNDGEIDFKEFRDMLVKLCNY
# Sequence of L-lactate dehydrogenase (Plasmodium falciparum (isolate CDC / Honduras)) (Q27743 whole entry, looked up): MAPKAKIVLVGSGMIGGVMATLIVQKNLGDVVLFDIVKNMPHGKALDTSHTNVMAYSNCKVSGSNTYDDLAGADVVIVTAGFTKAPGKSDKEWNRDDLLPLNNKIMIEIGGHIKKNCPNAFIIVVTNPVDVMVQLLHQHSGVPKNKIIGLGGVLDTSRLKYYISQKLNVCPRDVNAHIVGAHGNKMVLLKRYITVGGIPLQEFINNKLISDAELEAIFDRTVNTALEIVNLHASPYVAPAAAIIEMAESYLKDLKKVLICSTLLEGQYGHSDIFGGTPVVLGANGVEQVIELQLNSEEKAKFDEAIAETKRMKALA
# Sequence of Calcium-dependent protein kinase 1 (Plasmodium falciparum (isolate 3D7)) (P62344 whole entry, looked up): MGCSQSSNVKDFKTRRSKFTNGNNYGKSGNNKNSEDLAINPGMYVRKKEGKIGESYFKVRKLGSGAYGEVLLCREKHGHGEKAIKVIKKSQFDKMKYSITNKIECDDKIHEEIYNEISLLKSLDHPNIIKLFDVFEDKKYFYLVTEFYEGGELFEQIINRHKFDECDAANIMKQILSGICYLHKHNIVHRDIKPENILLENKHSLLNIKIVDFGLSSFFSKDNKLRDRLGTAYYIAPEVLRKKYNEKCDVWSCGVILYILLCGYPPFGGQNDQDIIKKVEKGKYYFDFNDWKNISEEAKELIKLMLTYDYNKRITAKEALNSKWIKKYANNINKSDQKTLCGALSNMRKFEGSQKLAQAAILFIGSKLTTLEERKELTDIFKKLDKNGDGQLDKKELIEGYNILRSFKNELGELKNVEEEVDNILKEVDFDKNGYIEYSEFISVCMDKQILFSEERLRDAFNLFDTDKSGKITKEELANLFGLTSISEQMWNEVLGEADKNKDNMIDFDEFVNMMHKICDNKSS
# Sequence of Plasmodium falciparum protein kinase 6 (PK6, PF3D7_1337100) (Q8IDW1 1-305): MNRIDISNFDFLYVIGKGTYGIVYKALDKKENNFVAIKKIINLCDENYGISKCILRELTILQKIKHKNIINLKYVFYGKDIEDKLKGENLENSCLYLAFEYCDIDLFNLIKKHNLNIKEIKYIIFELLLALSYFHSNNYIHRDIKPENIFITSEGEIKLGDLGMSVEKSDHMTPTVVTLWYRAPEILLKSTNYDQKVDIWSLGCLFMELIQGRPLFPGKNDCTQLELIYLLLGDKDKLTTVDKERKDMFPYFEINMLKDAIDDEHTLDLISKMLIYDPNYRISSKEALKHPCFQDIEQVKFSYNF
# Sequence of Protein kinase 7 (PK7), Plasmodium falciparum 3D7 (PF3D7_0213400) (Q7YTF7 1-343): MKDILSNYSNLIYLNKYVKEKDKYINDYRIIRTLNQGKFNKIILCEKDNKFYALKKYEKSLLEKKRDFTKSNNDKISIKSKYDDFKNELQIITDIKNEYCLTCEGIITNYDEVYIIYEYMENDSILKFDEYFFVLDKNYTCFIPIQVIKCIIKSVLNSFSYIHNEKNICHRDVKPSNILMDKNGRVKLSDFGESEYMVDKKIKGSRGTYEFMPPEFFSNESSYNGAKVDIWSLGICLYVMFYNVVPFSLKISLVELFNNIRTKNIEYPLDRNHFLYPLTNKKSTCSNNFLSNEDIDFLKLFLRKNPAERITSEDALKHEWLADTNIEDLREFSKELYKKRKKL
Structure (SMILES),growth inhibition [1],inhibition [2],inhibition [3],growth inhibition [4],outcome [5],outcome [6],outcome [7],outcome [8]
COc1ccc(-c2cccc(NC(=O)c3ccccc3)c2)cc1CN1CCCN(C)CC1,25%,22%,-7%,98% (active),inactive,inactive,inactive,inactive
Cc1cc(NN=Cc2cccc(Cl)c2)c2ccc(F)cc2n1,98% (active),-2%,-4%,101% (active),inactive,inactive,inactive,inactive
O=C1CCCN1CCCNCc1ccc(-c2ccc(-c3nc4ccc(C(F)(F)F)cc4[nH]3)s2)cc1,96% (active),9%,-4%,100% (active),inactive,inactive,inactive,inactive
CN(C)CCOc1ccc(-c2cc(-c3ccncc3)c(-c3ccc(Cl)c(O)c3)o2)cc1,93% (active),0%,-5%,99% (active),inactive,inactive,inactive,inactive
CCN(CCCN1CCCC1)c1cc(C)nc(Nc2ccc(Cl)cc2)n1,12%,5%,1%,100% (active),inactive,inactive,inactive,inactive
CCOCCCn1c(=N)c(C(=O)NCc2ccc(OC)cc2)cc2c(=O)n3cccc(C)c3nc21,46%,24%,2%,99% (active),inactive,inactive,inactive,inactive
Clc1ccc2c(NCc3ccccn3)ccnc2c1,99% (active),0%,-4%,99% (active),inactive,inactive,inactive,inactive
O=C1OC(c2ccccc2)(c2ccccc2)CN1C1CCN(Cc2ccc(O)c(Cl)c2)C1 (stereo not given),93% (active),10%,3%,100% (active),inactive,inactive,inactive,inactive
O=C(NC1CCN(CCN2CCc3ccccc3CC2)CC1)c1ccc(-c2ccc(C(F)(F)F)cc2)cc1,43%,45%,-4%,99% (active),inactive,inactive,inactive,inactive
Cc1ccc(NC(=O)Nc2cccc(Cl)c2)cc1-c1ccc(C(=O)Nc2ccncc2)cc1,49%,67% (active),-1%,97% (active),inactive,inactive,inactive,inactive
Cc1cc(N[C@@H](Cc2ccccc2)C(=O)NCc2cccc(F)c2)nc(NCCc2cccnc2)n1,40%,18%,-2%,92% (active),inactive,inactive,inactive,inactive
CNC(=O)C1Cc2c([nH]c3c(C)cccc23)C2(N1)C(=O)Nc1ccc(OC(F)(F)F)cc12 (stereo not given),50% (active),-7%,-3%,100% (active),inactive,inactive,inactive,inactive
Cc1ccc(-n2[nH]c(C)c(N=Nc3cccc(-c4cccc(NC(=O)OC(C)(C)C)c4)c3O)c2=O)cc1C,21%,39%,-4%,94% (active),inactive,inactive,inactive,inactive
CC(CN(C)C)C(=O)Nc1cccc(-c2ccc(-c3nc4ccc(F)cc4[nH]3)cc2)c1 (stereo not given),100% (active),11%,-1%,101% (active),inactive,inactive,inactive,inactive
CNC(=O)COc1ccc(Nc2nnc(-c3ccc(C)c(S(=O)(=O)NCC4CCCO4)c3)c3ccccc23)cc1 (stereo not given),68% (active),-8%,0%,90% (active),inactive,inactive,inactive,inactive
CCN(CC)CCN(Cc1ccc(-c2ccc(C(F)(F)F)cc2)cc1)C(=O)Cn1c(CCc2cccc(F)c2F)nc(=O)c2cc(F)c(F)cc21,56% (active),41%,-5%,100% (active),inactive,inactive,inactive,inactive
CC(=O)N(Cc1ccc(CC(C)NCCc2cccc(Cl)c2)cc1)Cc1ccc(CC(C)NCCc2cccc(Cl)c2)cc1 (stereo not given),94% (active),98% (active),-4%,101% (active),inactive,inactive,inactive,inactive
CCCCN1CCN(CC(O)CNC(=O)Nc2ccc(Cl)cc2)CC1 (stereo not given),99% (active),17%,-3%,101% (active),inactive,inactive,inactive,inactive
CCOc1ccc2c(NN=Cc3cccc(Cl)c3)cc(C)nc2c1,34%,-5%,-2%,93% (active),inactive,inactive,inactive,inactive
CCCOc1cc(OCCC)cc(-c2ccc(C(=O)Nc3ccc4ccc(C)nc4c3)c(=O)[nH]2)c1,76% (active),11%,5%,101% (active),inactive,inactive,inactive,inactive
